Data: PubChem BioAssay AID1159580 (chemical genetic matrix, 2015)
Hit rate of the full screen: of about 5,500 compounds, about 2,000 (36%) were called active. Another 18% or so got no clear call; they are omitted. Cut-off read from the data, not from the text of the source: active = normalized growth mostly below about 0.91 (no sharp cut-off); inconclusive = no clear call, values can overlap the other calls; inactive = mostly above about 0.92. Some of the results follow.

Assay: chemical genetic growth profiling, strain panel (AID 1159580);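 note: tested at 20 µM; growth read once vehicle control cultures reached saturation at 30 °C; 1 = growth at the plate median or of vehicle wells; lower values mean less growth of the strain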
Conditions: S. cerevisiae deletion strains, growth OD

Measured: normalized growth

COc1cc(NC(=S)N(C)C)c(OC)cc1Cl
inactive: locus YAR019C, strain CDC15, hits give low values 0.984 | locus YBL105C, strain PKC1, hits give low values 0.987 | locus YBR135W, strain CKS1, hits give low values 0.996 | locus YBR136W, strain MEC1, hits give low values 0.977 | locus YBR160W, strain CDC28, hits give low values 0.991 | locus YDL017W, strain CDC7, hits give low values 0.985 | locus YDL028C, strain MPS1, hits give low values 0.987 | locus YDL101C, strain DUN1, hits give low values 0.991 | locus YDL108W, strain KIN28, hits give low values 0.996 | locus YDL132W, strain cdc53, hits give low values 0.999 | locus YDL214C, strain PRR2, hits give low values 0.984 | locus YDR052C, strain DBF4, hits give low values 0.992 | locus YDR054C, strain cdc34, hits give low values 0.983 | locus YDR226W, strain ADK1, hits give low values 0.987 | locus YDR477W, strain SNF1, hits give low values 0.979 | locus YER123W, strain YCK3, hits give low values 0.978 | locus YER133W, strain GLC7, hits give low values 0.99 | locus YFL009W, strain cdc4, hits give low values 0.99 | locus YFL029C, strain CAK1, hits give low values 0.983 | locus YFR003C, strain YPI1, hits give low values 0.99 | locus YFR019W, strain FAB1, hits give low values 0.971 | locus YFR028C, strain CDC14, hits give low values 0.995 | locus YGR040W, strain KSS1, hits give low values 0.974 | locus YGR052W, strain FMP48, hits give low values 1.07 | locus YGR092W, strain DBF2, hits give low values 0.992 | locus YHR030C, strain SLT2, hits give low values 0.977 | locus YHR079C, strain IRE1, hits give low values 0.984 | locus YHR082C, strain KSP1, hits give low values 1.03 | locus YHR205W, strain SCH9, hits give low values 0.963 | locus YIL147C, strain SLN1, hits give low values 0.984 | locus YJL095W, strain BCK1, hits give low values 0.982 | locus YJL128C, strain PBS2, hits give low values 0.976 | locus YJL157C, strain FAR1, hits give low values 0.997 | locus YJR016C, strain ILV3, hits give low values 0.993 | locus YJR066W, strain TOR1 (second series), hits give low values 0.967 | locus YJR066W, strain TOR1, hits give low values 1 | locus YKL048C, strain ELM1, hits give low values 0.991 | locus YKL067W, strain YNK1, hits give low values 0.991 | locus YKL101W, strain HSL1, hits give low values 0.971 | locus YKL193C, strain SDS22, hits give low values 0.986 | locus YKL203C, strain TOR2, hits give low values 1.03 | locus YLR113W, strain HOG1, hits give low values 0.932 | locus YLR133W, strain CKI1, hits give low values 0.987 | locus YLR403W, strain SFP1, hits give low values 0.986 | locus YML070W, strain DAK1, hits give low values 0.974 | locus YMR001C, strain CDC5, hits give low values 0.985 | locus YMR205C, strain PFK2 (second series), hits give low values 0.988 | locus YMR277W, strain FCP1, hits give low values 0.997 | locus YNL006W, strain LST8, hits give low values 0.984 | locus YNL020C, strain ARK1, hits give low values 0.991 | locus YNL161W, strain CBK1, hits give low values 0.982 | locus YNL183C, strain NPR1, hits give low values 0.968 | locus YNL207W, strain RIO2, hits give low values 0.987 | locus YNL222W, strain SSU72, hits give low values 0.992 | locus YNL307C, strain MCK1 (second series), hits give low values 1 | locus YOL078W, strain AVO1, hits give low values 0.991 | locus YOL136C, strain PFK27, hits give low values 0.984 | locus YOR061W, strain CKA2, hits give low values 0.996 | locus YOR119C, strain RIO1, hits give low values 1.01 | locus YOR231W, strain MKK1, hits give low values 0.968 | locus YOR329C, strain SCD5, hits give low values 0.984 | locus YPL031C, strain PHO85, hits give low values 0.976 | locus YPL153C, strain RAD53, hits give low values 0.97 | locus YPL204W, strain HRR25, hits give low values 0.991 | locus YPL209C, strain IPL1, hits give low values 0.988 | locus YPL256C, strain CLN2, hits give low values 0.948 | locus YPR025C, strain CCL1, hits give low values 0.999 | locus YPR106W, strain ISR1, hits give low values 0.993 | locus YPR111W, strain DBF20, hits give low values 0.996 | strain NNK1, hits give low values 1 | strain TSCII, hits give low values 0.989
